Legend:
Test in all cases: log2 ratio of Biotin-Ahx-Ub-VS probe labelling (fragment/DMSO); higher = less target engagement (more negative = stronger competition), active = hit call of the paper (q ≤ 0.05, log2 ratio ≤ -1)
Settings in all cases: compound concentration: 200 uM; treatment time: 3 h
OTUD6B = target: T1, OTUD6B (UniProt Q8N6M0)
T1 sequence (whole entry): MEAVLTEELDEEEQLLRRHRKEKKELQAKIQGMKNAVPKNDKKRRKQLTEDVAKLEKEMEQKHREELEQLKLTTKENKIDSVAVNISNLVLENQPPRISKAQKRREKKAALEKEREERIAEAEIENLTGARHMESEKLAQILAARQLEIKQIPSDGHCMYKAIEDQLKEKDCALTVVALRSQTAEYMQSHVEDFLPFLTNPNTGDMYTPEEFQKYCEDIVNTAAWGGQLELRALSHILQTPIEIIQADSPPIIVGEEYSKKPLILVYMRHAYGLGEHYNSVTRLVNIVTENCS
Summary of the method: (§1)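 Average log2 ratios of fragment over vehicle were obtained by unpaired t-test from global-median-normalised Spectronaut label-free quantities. Proteins with ≥2 unique peptides were included. HEK293T lysate (495 µg per sample) was treated in triplicate with fragment at 200 µM or vehicle for 3 h, then with Biotin-Ahx-Ub-VS at 0.5 µM final for 1 h, and labelled DUBs were NeutrAvidin-enriched and run by diaPASEF LC-MS/MS.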

OTUD7B = target: T2, OTUD7B (UniProt Q6GQQ9)
T2 sequence (whole entry): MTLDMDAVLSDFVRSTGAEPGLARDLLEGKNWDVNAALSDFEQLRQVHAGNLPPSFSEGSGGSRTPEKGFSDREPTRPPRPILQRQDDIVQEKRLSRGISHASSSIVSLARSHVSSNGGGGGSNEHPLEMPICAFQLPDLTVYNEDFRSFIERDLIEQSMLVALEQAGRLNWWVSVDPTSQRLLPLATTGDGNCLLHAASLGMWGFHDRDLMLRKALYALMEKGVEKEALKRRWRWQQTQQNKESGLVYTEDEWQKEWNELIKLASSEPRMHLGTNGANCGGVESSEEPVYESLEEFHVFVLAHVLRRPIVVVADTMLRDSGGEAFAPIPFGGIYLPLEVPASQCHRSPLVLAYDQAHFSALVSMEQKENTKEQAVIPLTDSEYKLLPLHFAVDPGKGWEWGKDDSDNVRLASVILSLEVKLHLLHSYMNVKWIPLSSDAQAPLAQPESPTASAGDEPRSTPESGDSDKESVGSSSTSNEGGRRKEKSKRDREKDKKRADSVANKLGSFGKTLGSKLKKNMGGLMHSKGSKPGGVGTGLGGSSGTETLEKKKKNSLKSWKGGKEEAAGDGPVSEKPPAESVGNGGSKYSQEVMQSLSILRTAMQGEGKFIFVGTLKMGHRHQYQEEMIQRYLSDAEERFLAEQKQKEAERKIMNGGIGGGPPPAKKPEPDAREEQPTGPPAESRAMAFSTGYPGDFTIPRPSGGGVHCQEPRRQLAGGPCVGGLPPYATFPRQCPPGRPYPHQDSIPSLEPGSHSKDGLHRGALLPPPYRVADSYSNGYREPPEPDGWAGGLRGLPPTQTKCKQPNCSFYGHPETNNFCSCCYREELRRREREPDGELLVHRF
Summary of the method: as §1

PRPF8 = PRPF8 (UniProt Q6P2Q9)
Summary of the method: as §1

PSMD7 = target: T3, PSMD7 (UniProt P51665)
T3 sequence (whole entry): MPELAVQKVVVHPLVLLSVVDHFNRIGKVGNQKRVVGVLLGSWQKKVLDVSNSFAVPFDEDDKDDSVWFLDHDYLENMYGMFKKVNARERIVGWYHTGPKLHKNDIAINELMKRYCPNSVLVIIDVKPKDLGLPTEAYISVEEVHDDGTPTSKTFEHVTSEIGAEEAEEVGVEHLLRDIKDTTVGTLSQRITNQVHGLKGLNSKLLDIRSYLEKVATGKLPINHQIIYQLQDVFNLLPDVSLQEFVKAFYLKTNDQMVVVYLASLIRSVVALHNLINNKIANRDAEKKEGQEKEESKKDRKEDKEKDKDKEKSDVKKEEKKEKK
Summary of the method: as §1

UCHL1 = UCHL1 (UniProt P09936)
Sequence of UCHL1 (P09936 whole entry, looked up): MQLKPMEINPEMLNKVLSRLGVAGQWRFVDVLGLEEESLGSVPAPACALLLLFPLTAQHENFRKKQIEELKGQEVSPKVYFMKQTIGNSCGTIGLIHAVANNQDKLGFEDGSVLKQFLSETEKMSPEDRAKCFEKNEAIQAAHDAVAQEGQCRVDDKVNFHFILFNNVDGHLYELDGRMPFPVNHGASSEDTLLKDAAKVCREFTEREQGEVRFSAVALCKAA
Summary of the method: as §1

UCHL3 = target: T4, UCHL3 (UniProt P15374)
T4 sequence (whole entry): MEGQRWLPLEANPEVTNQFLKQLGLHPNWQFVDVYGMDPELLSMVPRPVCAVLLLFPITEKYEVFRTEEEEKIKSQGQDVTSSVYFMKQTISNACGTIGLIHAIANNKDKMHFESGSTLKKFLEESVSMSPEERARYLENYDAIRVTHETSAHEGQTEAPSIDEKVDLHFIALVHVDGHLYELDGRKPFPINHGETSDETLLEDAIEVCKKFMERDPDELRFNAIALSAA
Summary of the method: as §1

UCHL5 = target: T5, UCHL5 (UniProt Q9Y5K5)
T5 sequence (whole entry): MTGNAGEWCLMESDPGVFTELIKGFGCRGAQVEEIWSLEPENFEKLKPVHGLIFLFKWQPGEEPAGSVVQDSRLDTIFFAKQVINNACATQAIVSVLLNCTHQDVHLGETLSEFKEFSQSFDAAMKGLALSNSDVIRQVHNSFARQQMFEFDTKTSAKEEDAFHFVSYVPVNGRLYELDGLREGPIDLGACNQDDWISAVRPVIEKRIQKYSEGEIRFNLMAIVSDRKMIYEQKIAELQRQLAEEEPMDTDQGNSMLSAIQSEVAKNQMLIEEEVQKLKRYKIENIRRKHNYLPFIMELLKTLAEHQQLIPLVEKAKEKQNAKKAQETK
Summary of the method: as §1

USP10 = USP10 (UniProt Q14694)
Sequence of USP10 (Q14694 whole entry): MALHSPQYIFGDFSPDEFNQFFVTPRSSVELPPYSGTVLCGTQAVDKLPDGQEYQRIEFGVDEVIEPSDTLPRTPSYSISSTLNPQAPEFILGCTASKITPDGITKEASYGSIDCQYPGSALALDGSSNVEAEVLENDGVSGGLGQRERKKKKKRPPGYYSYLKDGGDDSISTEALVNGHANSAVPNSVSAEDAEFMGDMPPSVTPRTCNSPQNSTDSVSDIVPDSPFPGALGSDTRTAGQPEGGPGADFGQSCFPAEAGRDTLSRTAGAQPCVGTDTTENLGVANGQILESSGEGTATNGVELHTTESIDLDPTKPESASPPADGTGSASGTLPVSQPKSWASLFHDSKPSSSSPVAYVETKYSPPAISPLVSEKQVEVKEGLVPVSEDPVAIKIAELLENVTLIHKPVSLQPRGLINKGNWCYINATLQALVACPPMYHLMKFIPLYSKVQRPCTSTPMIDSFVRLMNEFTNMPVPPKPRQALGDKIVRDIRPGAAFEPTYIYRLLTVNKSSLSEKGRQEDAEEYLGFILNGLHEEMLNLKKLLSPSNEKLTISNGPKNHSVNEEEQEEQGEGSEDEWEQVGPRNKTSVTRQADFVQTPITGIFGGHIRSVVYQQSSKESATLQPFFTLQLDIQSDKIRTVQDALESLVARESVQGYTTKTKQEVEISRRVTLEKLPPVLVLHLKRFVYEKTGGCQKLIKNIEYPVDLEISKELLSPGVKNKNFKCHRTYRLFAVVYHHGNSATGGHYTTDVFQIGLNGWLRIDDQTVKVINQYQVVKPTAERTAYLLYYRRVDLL
Summary of the method: as §1

USP15 = target: T6, USP15 (UniProt Q9Y4E8)
T6 sequence (whole entry): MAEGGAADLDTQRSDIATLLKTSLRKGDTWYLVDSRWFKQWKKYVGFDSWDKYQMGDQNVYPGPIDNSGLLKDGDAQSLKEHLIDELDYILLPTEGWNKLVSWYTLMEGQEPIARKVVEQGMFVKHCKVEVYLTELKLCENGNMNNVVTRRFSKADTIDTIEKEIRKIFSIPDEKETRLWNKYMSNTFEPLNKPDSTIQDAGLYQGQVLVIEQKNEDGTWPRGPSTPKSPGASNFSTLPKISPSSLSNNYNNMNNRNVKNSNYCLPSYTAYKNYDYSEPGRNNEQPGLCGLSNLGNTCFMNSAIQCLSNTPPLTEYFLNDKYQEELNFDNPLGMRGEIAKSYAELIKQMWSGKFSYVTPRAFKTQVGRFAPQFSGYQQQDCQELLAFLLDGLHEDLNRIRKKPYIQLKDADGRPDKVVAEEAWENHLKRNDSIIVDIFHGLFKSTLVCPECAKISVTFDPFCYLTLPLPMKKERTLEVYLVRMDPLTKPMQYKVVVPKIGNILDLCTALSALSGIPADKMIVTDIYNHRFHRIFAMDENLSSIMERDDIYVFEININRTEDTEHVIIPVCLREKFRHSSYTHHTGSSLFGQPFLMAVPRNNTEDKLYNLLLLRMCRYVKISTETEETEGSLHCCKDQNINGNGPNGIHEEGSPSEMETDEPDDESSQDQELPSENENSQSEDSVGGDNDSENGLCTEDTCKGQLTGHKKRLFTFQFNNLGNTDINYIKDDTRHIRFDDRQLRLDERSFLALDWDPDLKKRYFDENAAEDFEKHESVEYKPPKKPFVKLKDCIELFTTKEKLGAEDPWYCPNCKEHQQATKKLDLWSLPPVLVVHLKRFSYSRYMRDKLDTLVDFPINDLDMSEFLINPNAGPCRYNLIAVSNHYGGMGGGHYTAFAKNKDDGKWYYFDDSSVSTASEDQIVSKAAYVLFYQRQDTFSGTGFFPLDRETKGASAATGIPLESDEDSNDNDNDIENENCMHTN
Summary of the method: as §1

Measured: log2 ratio of Biotin-Ahx-Ub-VS probe labelling

O=C(CCl)NCC1(c2ccccc2)CC1
active: UCHL1 -1.22
inactive: OTUD6B -0.042 | OTUD7B -0.82 | PRPF8 -0.155 | PSMD7 -0.151 | UCHL3 0.255 | UCHL5 -0.245 | USP10 0.00549 | USP15 -0.107

Source: the supplement of paper PMC11732987, “Enantioselective OTUD7B fragment discovery through chemoproteomics screening and high-throughput optimisation” (Communications Chemistry, 2025)
